Bioassay records as filed in PubChem.
Myeloid diff 2: myeloid differentiation induction; ER-HoxA9 myeloid progenitors, lysozyme-GFP differentiation, flow cytometry; calls only at 10 µM; 360,000 tested, 1% active;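 active = normalized GFP-positive differentiation at or above the plate's own cutoff, the solvent-only control mean plus 3 SD; inconclusive = no clear call, values can overlap the other calls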;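 also: cells exposed to compound for four days before flow analysis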
DAGLB inh: blocks human DAGLB lipase activity; Q8NCG7; HEK293T DAGLB membrane lysate, EnzChek fluorogenic substrate; inhibition, % at 5.17 µM; 340,000 tested, 0.059% active; AID 504411; in the data active = inhibition above about 34%
sPLA2-III inh: Inhibits HGIII-sPLA2 liposome hydrolysis, primary screen. inhibition, % at 12.2 µM. 370,000 tested, 0.56% active. QFRET BODIPY PC-A2 liposome hydrolysis, fluorescence;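 active = inhibition above mean plus 3 SD of compounds lying within the high and low control bounds, cut at about 19% in these data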
Rtt109 Vps75: C. albicans Rtt109 histone acetyltransferase inhibition | Q5AAJ8 | purified Rtt109/Vps75, ThioGlo CoA-SH fluorescence, 4 h | inhibition, % at 34.9 µM | 330,000 tested, 0.16% active;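 active = inhibition of at least 50% in every replicate; inconclusive = best replicate reaches 50% inhibition but some replicates fall short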
Target sequence (Q5AAJ8 whole entry, looked up): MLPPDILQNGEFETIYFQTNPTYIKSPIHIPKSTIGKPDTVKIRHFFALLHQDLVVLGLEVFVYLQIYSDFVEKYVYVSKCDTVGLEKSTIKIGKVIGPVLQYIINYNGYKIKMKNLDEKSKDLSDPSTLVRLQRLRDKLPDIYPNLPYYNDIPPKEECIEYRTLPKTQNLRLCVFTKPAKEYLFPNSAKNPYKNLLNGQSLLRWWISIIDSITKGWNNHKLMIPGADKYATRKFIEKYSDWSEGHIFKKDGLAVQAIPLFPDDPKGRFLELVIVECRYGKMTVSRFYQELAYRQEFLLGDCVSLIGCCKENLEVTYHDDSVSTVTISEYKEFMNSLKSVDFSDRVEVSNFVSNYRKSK
ABHD5 PLIN5 PPI: blocks binding of human ABHD5 to perilipin-5; Q00G26+Q8WTS1; Split G. princeps luciferase complementation, luminescence, 4 h; inhibition, % at 4 µM; 360,000 tested, 0.78% active;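 active = inhibition above the mean inhibition across every tested compound plus 3 SD, cut at about 22% in these data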
H9c2 protect: modulators protecting cardiomyocytes from myocardial damage; 360,000 tested, 0.63% active; H9c2 cardiomyocytes, H2O2 injury protection, ATPLite, 2 h; protection from H2O2 cell death, % at 20 µM;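 active = compounds giving at least 50% protection of heart cells from peroxide-induced death in the single-dose screen, raw or plate-pattern-corrected value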
Large screens that a line does not name were inactive. Shown are actives, neighbours in structure and some others; about 2.9% of the full set was active somewhere.

COCCN(C)Cc1cn(-c2ccc(F)cc2F)nc1-c1ccccc1C	none
COc1ccc(NC(=O)/C(Cl)=C(/Cl)S(=O)Cc2ccc(Cl)cc2)cn1 (centres undefined)	ABHD5 PLIN5 PPI 95.6 (no result: Myeloid diff 2)
Cc1cn([C@H]2C[C@H](O)[C@@H](/C=C/C(=O)NCc3ccco3)O2)c(=O)[nH]c1=O	Myeloid diff 2 active (no result: DAGLB inh, Rtt109 Vps75)
CC(=O)c1cccc(NC(=O)c2c(F)c(F)c(F)c(F)c2F)c1	none
Cc1ccc(CNC(=O)Cn2cnc(S(=O)(=O)N3CCC(C)CC3)c2)o1	ABHD5 PLIN5 PPI 22.1
CN(c1ccccc1)S(=O)(=O)c1ccc(NC(=O)CC(=O)c2ccccc2)cc1	Myeloid diff 2 active
C/C(=N\NC(=O)c1nnn(-c2nonc2N)c1CSc1ccc(C)cc1)c1cccnc1	H9c2 protect 55 (no result: Rtt109 Vps75)
O=C(O)c1nn(CC(=O)N2CCC(Cc3ccccc3)CC2)c(=O)c2ccccc12	none
COc1cc2nc(Nc3ccc(F)cc3)nc(N)c2cc1OC	H9c2 protect 54.9
CC(C)(C)OC(=O)CNC(=O)c1[nH]cnc1C(=O)NC(c1ccccc1)c1ccccc1	H9c2 protect 59
COc1ccc(OC)c(CCNC(=O)C(=O)Nc2ccc3nc4n(c(=O)c3c2)CCCCC4)c1	none
O=C(c1cc(F)ccc1F)N1CCC(N2CCC(C(=O)N3CCCC3)CC2)CC1	Myeloid diff 2 active
Cc1cccc(C)c1N1C(=O)c2ccccc2NC(=O)C1C(=O)Nc1ccc(N2CCOCC2)cc1 (centres undefined)	none (no result: DAGLB inh, Rtt109 Vps75, H9c2 protect)
CCN(CC)c1ccc2cc(-c3nc(-c4cc5ccccc5oc4=O)cs3)c(=O)oc2c1	Myeloid diff 2 active
CCCCc1ccc(NC(=S)N2CCC(O)CC2)cc1	Myeloid diff 2 active
CC1CCN(S(=O)(=O)c2cc([N+](=O)[O-])ccc2Cl)CC1	none (no result: Rtt109 Vps75)
O=C(CSc1ccc2nnc(-c3ccc(F)cc3)n2n1)N1CCCc2ccccc21	H9c2 protect 80.3
CCCCC(=O)NC(=S)NNC(=O)c1ccc(Cl)cc1Cl	none
CC(C)C(=O)Nc1nnc(SCC(=O)Nc2ccc3c(c2)OCCO3)s1	none
CCOC(=O)CNC(=O)CNC(=O)c1ccc(OCC(C)C)cc1	none
Cc1ccc2nc(NCCNC(=O)c3ccccc3)c(C#N)cc2c1	Myeloid diff 2 active
CC(NC(=O)c1cc2c(=O)n(C)c3ccccc3c2n1C)c1ccc2c(c1)OCCO2 (centres undefined)	Myeloid diff 2 inconclusive, H9c2 protect 72.0
Cc1cccc2cc(C#N)c(SCC(=O)Nc3ccccc3N3CCOCC3)nc12	Myeloid diff 2 active
NNc1nc2c(Cl)ccc(Cl)c2s1	sPLA2-III inh 22
CCOC(=O)c1c(C)oc2c1c(C=NCCO)c(O)c1ccccc12	Rtt109 Vps75 52.5
COc1ccc(N2CCN(C(=O)c3ccc(Cn4nc(C)c([N+](=O)[O-])c4C)o3)CC2)cc1	none
O=c1c2ccccc2nc(COc2ccccc2)n1/N=C/c1ccc(O)c(O)c1	H9c2 protect 56
Cn1c(CNc2ccccc2O)nc2ccccc21	Myeloid diff 2 active
CCN(CC)c1nc2ccccc2nc1C(C#N)C(=O)NCCCOC (centres undefined)	Myeloid diff 2 active
CCOc1ccc2nc(NC(=O)CN3CCC(n4nnc5cc(F)ccc54)CC3)sc2c1	H9c2 protect 70
O=C(c1ccoc1)N1CCN(c2cc(-c3ccccc3)nc3cc(-c4ccccc4)nn23)CC1	none (no result: Rtt109 Vps75)
Cc1ccc(C(=O)c2ccccc2C(=O)OCC(=O)N2CC(C)CC(C)C2)cc1 (centres undefined)	none
COCCn1c(SC(C)C(=O)NCC2CCCO2)nc2scc(-c3ccc(F)cc3)c2c1=O (centres undefined)	none
O=C(/C=C/c1ccccc1)c1ccccn1	ABHD5 PLIN5 PPI 23
CCCCNC(=O)C1(C)CCN1Cc1cc(C)ccc1C (centres undefined)	none (no result: DAGLB inh, Rtt109 Vps75)
Cc1ccc(-c2[nH]ncc2/C=N/n2c(COc3ccccc3)nc3ccccc3c2=O)cc1	none
Cc1c(Cl)cccc1NC(=S)N1CCOCC1	none (no result: Rtt109 Vps75)
O=C(CCCCCN1C(=O)c2ccccc2C1=O)Nc1cccc(O)c1	none
Oc1c(C(Nc2cccc(C(F)(F)F)c2)c2cccnc2)ccc2cccnc12 (centres undefined)	H9c2 protect 58.9
CCN(CC(=O)NCc1cccs1)C(=O)c1ccc(S(=O)(=O)Nc2cccc(C)c2C)cc1	none
Cc1ccccc1Cn1c(=O)sc2ccccc2c1=O	none
O=C(NCCN1C(=O)C2C3C=CC(C3)C2C1=O)Nc1ccccc1O (centres undefined)	none
O=C(Nc1cccc(NC(=O)c2ccc(-c3cccc(Br)c3)o2)c1)c1ccco1	H9c2 protect 59.6
COc1cccc(CC(=O)Nc2nc(-c3ccc(F)c(F)c3)cs2)c1	Myeloid diff 2 inconclusive
Cc1c(=O)n(OCc2ccccn2)c2ccccc2[n+]1[O-]	none
COc1ccc(OC)c(NC(=O)C2=C(C)NC(=O)NC2c2cccs2)c1 (centres undefined)	none
COc1cccc(CC2(CO)CCN(C(=O)NCCc3ccccc3)CC2)c1	Myeloid diff 2 active
O=C1NC(Cc2ccccc2)C(=O)N1Cc1ccccc1 (centres undefined)	none
N#Cc1cc(Sc2ccccn2)c([N+](=O)[O-])cc1C#N	Myeloid diff 2 active
CCOc1cc(Br)c(Br)c(C=Nc2ccc(NC(C)=O)cc2)c1O	H9c2 protect 94
COCc1ccc(CN2CCC(n3nccc3NC(=O)C(OC)c3ccccc3)CC2)o1 (centres undefined)	Myeloid diff 2 inconclusive, Rtt109 Vps75 59
Cc1cc(NC(c2cccnc2)c2ccc3cccnc3c2O)no1 (centres undefined)	Myeloid diff 2 inconclusive, H9c2 protect 56.9
COc1ccccc1-c1cc2nc(-c3ccccc3)cc(N3CCN(C(=O)c4ccoc4)CC3)n2n1	H9c2 protect 50 (no result: Rtt109 Vps75)
N#CC1CC(c2ccc([N+](=O)[O-])cc2)=NN1c1ccc([N+](=O)[O-])cc1 (centres undefined)	Myeloid diff 2 active
O=C(CN1CCN(S(=O)(=O)c2ccc3c(c2)OCCO3)CC1)Nc1cccc(F)c1	none
COc1ccc(C=CC(=O)c2ccc(OCc3ccccc3)c(OC)c2)cc1OC	none (no result: Rtt109 Vps75)
O=C(C[n+]1ccc(Cc2ccccc2)cc1)Nc1ccc([N+](=O)[O-])cc1Cl	none
COc1ccc(-n2c(SCC#N)nnc2-c2cccnc2)cc1	none
Cc1ccc(N2CC(NC(=O)C(=O)c3c[nH]c4ccccc34)CC2=O)cc1C (centres undefined)	none
CN(c1ccccc1)S(=O)(=O)c1cccc(C(=O)NC2CCCCC2)c1	none
O=C(CNS(=O)(=O)c1ccccc1)NCC(=O)N1CCCCC1	none
CCOc1ccc(C(=O)N/N=C/c2cc(Cl)ccc2[N+](=O)[O-])cc1	none
CCCCn1c(NC(=O)c2ccccc2)nc2ccccc21	H9c2 protect 81
